Assay outcomes (PubChem BioAssay)
BAZ2B block: inhibitors of human BAZ2B bromodomain; 4.4% of 360,000 active; AlphaScreen BAZ2B-H3K14Ac peptide displacement; AID 504333; Potency, µM (series often up to 114 µM), for inactives: top-dose activity change, negative = inhibition, hits mostly inhibitors; note: % is set by controls: 0 for no effect and ±100 for the full control effect; nearly all actives have a fitted effect of over 60% in size
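Compounds, titrated to a top concentration of 110 uM, were incubated 30 min at room temperature with preformed BAZ2B/acetyl-K14 H3 peptide complex (50 nM each). Proximity signal was measured by AlphaScreen after 20 min with beads.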
HP1b binding inh: blocks HP1-beta chromodomain binding to methylated histone tails; P83916; AlphaScreen HP1-beta / biotin-H3K9me3 peptide binding; Potency, µM (highest dose often 114 µM), for the others: top-dose activity change, negative = inhibition, hits mostly inhibitors; 0.56% of 390,000 active; AID 540317; note: nearly all actives have a fitted effect of over 70% in size
Target sequence (P83916 whole entry, looked up): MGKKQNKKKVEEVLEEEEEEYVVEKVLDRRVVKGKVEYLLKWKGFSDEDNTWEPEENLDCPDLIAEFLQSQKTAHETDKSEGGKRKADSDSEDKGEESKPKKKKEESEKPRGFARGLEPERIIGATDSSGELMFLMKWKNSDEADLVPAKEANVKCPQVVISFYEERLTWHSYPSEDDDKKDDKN
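AlphaScreen: HP1-beta (50 nM) preformed 30 min with biotin-H3(1-18)K9me3 peptide (50 nM) in PBS pH 7.4, 0.01% Tween-20. Compound added for 30 min at RT, then streptavidin donor/nickel chelate acceptor beads (10 ug/mL) for 30 min.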
VDR inhibitor: vitamin D3 receptor (human) inhibition; P11473; AID 504847; Potency, µM, for the others: max response, negative = inhibition, most hits filed as inhibitors; VDR-SRC2-3 peptide fluorescence polarization, 2 h; 0.93% of 400,000 active; note: % is set by controls: 0 for no effect and ±100 for the full control effect
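Two reagent solutions held at 4 deg C in the dark were dispensed, compounds pinned at 23 nl, and the mixture incubated 2 h at room temperature. Read-out: fluorescence polarization of VDR–SRC2-3 peptide binding.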
G9a block: G9a (human) methyltransferase inhibition. G9a H3K9 monomethylation, AlphaScreen, 2 h. Potency, µM (highest dose often 102 µM), inactives show top-dose activity, negative = inhibition, hits mostly inhibitors. 8.8% of 350,000 active; note: % is set by controls: 0 for no effect and ±100 for the full control effect; nearly all actives have a fitted effect of over 75% in size
Target sequence (Q96KQ7 913-1193 limits assumed): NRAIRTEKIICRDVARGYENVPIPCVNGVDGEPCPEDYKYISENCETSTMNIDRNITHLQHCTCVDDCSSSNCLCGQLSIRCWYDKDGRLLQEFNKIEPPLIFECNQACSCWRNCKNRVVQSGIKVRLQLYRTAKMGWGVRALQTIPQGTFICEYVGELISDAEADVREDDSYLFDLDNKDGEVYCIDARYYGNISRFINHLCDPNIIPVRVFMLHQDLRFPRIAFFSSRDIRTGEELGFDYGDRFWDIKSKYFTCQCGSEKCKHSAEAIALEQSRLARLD
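AlphaScreen detection with an anti-monomethyl H3K9 antibody quantified product after a 2 h room-temperature reaction containing 500 nM biotinylated H3K9 peptide, 20 µM SAM and 20 nM enzyme, which had been preincubated 15 min with compound.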
PLK1 PBD block: inhibitors of human PLK1 polo-box domain binding. Plk1 PBD binding of FITC phosphopeptide, fluorescence polarization. Potency, µM, for the others: max response, negative = inhibition, most hits filed as inhibitors. P53350. 2.8% of 360,000 active; note: series mostly up to about 57 µM; % is set by controls: 0 for no effect and ±100 for the full control effect; nearly all actives have a fitted effect of over 65% in size
JMJD2A Tudor: JMJD2A Tudor domain (human) inhibition; AID 504339; 4.4% of 390,000 active; AlphaScreen JMJD2A-Tudor / H3K4me3 peptide binding; Potency, µM (highest dose often 114 µM), inactives show top-dose activity change, negative = inhibition, hits mostly inhibitors; note: % is set by controls: 0 for no effect and ±100 for the full control effect; nearly all actives have a fitted effect of over 50% in size
Active calls of the source: *; ? = inconclusive; nt = no result shown; ! = a repeat was not active; [ ] = another dose, or the depositor's remark. Rows were chosen to be rich in hits. Some 11% of all compounds tested hit in one or more screens of this group. Calls come from the whole dose curve; as a rule, active = well fitted curve in the direction sought with a large enough effect; inconclusive = small, poorly fitted or top-dose-only effect, or another doubt; inactive = no such curve, though single readings can be large; an effect the other way counts as inactive or inconclusive. Potency is the fitted concentration of half-maximal effect.

SMILES | BAZ2B block | HP1b binding inh | VDR inhibitor | G9a block | PLK1 PBD block | JMJD2A Tudor
COc1ccc(C2=C(Nc3ccc(C)c(C)c3)c3ccccc3C2=O)cc1 | -32% | ? | -3% | ? | nt | ?
CC(C)OCCCn1c(SCC(=O)Nc2ccc(F)cc2)nc2c(sc3ccccc32)c1=O | -1% | -4% | -1% | 17%[59 µM] | nt | -12%
CC1(C(=O)Nc2ccc3c(c2)OCCO3)CCC(=O)N1C1CCN(Cc2ccccc2)CC1 (stereo not drawn) | nt | nt | nt | nt | -7% | nt
Cc1ccc(S(=O)(=O)n2cnc(C)c2)cc1 | 5% | 32% | 0% | nt | -4% | -10%
O=C(Nc1ccc(N2CCN(c3ccc(F)cc3)CC2)c(C(=O)O)c1)c1ccccc1F | -13% | 25% | 9% | -3%[59 µM] | nt | ?
C#CCOCCOCCOCCNc1nc(OC)nc(N2CCN(C(=O)[C@H](CCC(=O)O)n3cc(C(N)CO)nn3)CC2)n1 (stereo partly drawn) | 79µM* | -12% | 6% | -6%[2.33 µM] | 7% | 79µM*
CCN1C(=O)N[C@@H](c2cccc(F)c2)C(C(C)=O)=C1C | nt | 32% | 2% | nt | -16% | -17%
COc1ccc(C2C3=C(CCCC3=O)Nc3nc(C(F)(F)F)nn32)c(OC)c1OC (stereo not drawn) | 21% | 26% | 14% | -25%[59 µM] | 3% | 12%
O=C1NC(=O)/C(=C\c2ccc(Cl)nc2)S1 | ? | 22% | ? | -31% | 27µM* | ?
COc1ccc(C)cc1NC(=O)C(OC(=O)C1CC1)c1ccccc1 (stereo not drawn) | 3% | 33% | -11% | 40% | -13% | -4%
O=c1cc(-c2ccc(O)cc2)oc2c(-c3c(O)cc(O)c4c(=O)cc(-c5ccc(O)cc5)oc34)c(O)cc(O)c12 | nt | 14% | 2% | nt | -15% | -27%
CCn1c(SCC(=O)Nc2cccc(C)c2)nc2c(c1=O)SC(C)C2 (stereo not drawn) | -25% | 22% | -2% | 50µM* | -11% | -35%
O=C1Nc2ccc(S(=O)(=O)Nc3ccccc3O)c3cccc1c23 | -26% | 19% | 6% | 13µM* | nt | -22%
Cn1cccc1-c1cc(C(=O)N2CCc3c([nH]c4ccccc34)C2c2ccccn2)[nH]n1 (stereo not drawn) | 35µM* | ? | -9% | 35µM* | -10% | 50µM*
CCOC(=O)c1c(CN2CCOCC2)n(C)c2cc(Br)c(O)c(CN(C)C)c12 | ? | -6% | 7% | 11µM* | 2% | -15%
C=CCn1c(=S)[nH]c2cc(C(=O)Nc3ccc(F)cc3)ccc2c1=O | -23% | 27% | -12% | 1% | -3% | -13%
O=C(Nc1ccccc1Cl)c1cc(C2CCCN(C(=O)c3ccccc3)C2)on1 (stereo not drawn) | nt | nt | nt | nt | 5% | nt
CCOc1ccc(S(=O)(=O)n2cnc3ccccc32)cc1 | 1% | 50% | 7% | ? | 6% | -2%
Cc1ccc(NC(=O)COC(=O)c2nn(C)cc2Cl)cc1 | -6% | -13% | -2% | 4% | -12% | -15%
COC(=O)c1ccc(C(=O)OC)c(NC(=O)C2CC(=O)N(C3CCCC3)C2)c1 (stereo not drawn) | nt | 13%[57 µM] | 10% | nt | -2% | ?
CC(=O)C1=C(C)Nc2cc(C(F)(F)F)ccc2S1 | 11% | -4% | ? | 22µM* | ? | -22%
CCNc1cc(O)ccc1C | -30% | 1% | 79µM* | -4%[0.501 µM] | -16% | ?
Cc1ccc2c(CN3CCC(C)CC3)cc(=O)oc2c1 | -3% | 29% | -3% | 45µM* | -2% | -5%
COc1ccc(C2=NN(C(=O)CCC(=O)O)C(c3ccc(Br)cc3)C2)cc1 (stereo not drawn) | -6% | 38% | -3% | nt | -6% | -18%
CCN(CC)CCN(C(=O)C1=COCCO1)c1nc2ccc(C)cc2s1 | -22% | 20% | 28% | -19% | -6% | -10%
SMILES | BAZ2B block | HP1b binding inh | VDR inhibitor | G9a block | PLK1 PBD block | JMJD2A Tudor
COc1ccc(Cl)cc1S(=O)(=O)Oc1ccc(NC(C)=O)cc1 | -1% | 11% | -10% | 20%[59 µM] | -14% | -15%
C/C(=N\N1C(=O)CSC1=S)c1ccc(Br)cc1 | ? | -24% | ? | 40µM* | 5.3µM* | -31%
COc1ccc(/C(C)=N/Nc2cccc(C(=O)O)c2)cc1OC | ? | 31% | -13% | 1.4µM* | -19% | -19%
Cc1cc(C(=O)CS(=O)(=O)c2ccc(F)cc2)cc(C)c1O | -1% | -6% | -18% | 19%[2.33 µM] | -6% | -15%
COc1ccc(C2=Nn3c(nnc3-c3ccccn3)SC2)cc1OC | 20µM* | 47% | -5% | ? | -4% | 45µM*
CC[n+]1c(C)sc2sc3ccccc3c21 | 25µM* | nt | nt | 1µM* | nt | nt
Oc1ccc(N2CCN(Cc3ccc(OCCCN4CCCCC4)cc3)CC2)cc1 | 10µM* | 40µM* | 18% | 10µM* | 8% | 50µM*
Cc1cccc(NCc2ccc([N+](=O)[O-])s2)c1 | ? | -19% | -16% | 45µM* | -6% | ?
CC1(C)CC1C(=O)N/C(=C/CCCCSCC(N)C(=O)O)C(=O)O (stereo not drawn) | nt | nt | -16% | 1%[12.7 µM] | nt | nt
Cc1cccc(Nc2nc(N)nc(CN3CCN(c4ccccc4)CC3)n2)c1 | -112% | ? | 1% | ? | -6% | 56µM*
COc1cc(/C=N/Nc2ccc(Cl)c(C(=O)O)c2)ccc1OC(=O)c1ccccc1F | ? | -11% | -20% | 40µM* | ? | ?
CCN(CC)c1cc(C)c2cc(NC(=O)/C=C/c3ccccc3Cl)ccc2n1 | -24% | 0% | -19% | ? | nt | -29%
COc1ccc(C(=O)c2nc3c(n2O)CCCCC3)cc1 | 6% | -1% | -20% | -107% | 2% | ?
Cc1ccc(S(=O)(=O)Cn2nnnc2C(C(C)C)N2CCSCC2)cc1 (stereo not drawn) | 2% | 25% | -7% | 35µM* | -11% | -12%
CC1CCCN(C(=O)C2CC(=O)N(c3ccc(Cl)cc3)C2)C1 (stereo not drawn) | -3% | -20% | 2% | 45µM* | -12% | -21%
CC(C)C[C@H](NC(=O)[C@H](CO)NC(=O)[C@@H]1CCCN1C(=O)[C@H](Cc1ccc(O)cc1)NC(=O)[C@H](CC(C)C)NC(=O)[C@H](CC(C)C)NC(=O)[C@@H]1CCCN1C(=O)[C@@H](NC(=O)[C@H](CO)NC(=O)[C@H](CO)NC(=O)[C@H](CO)NC(=O)[C@H](CO)NC(=O)[C@@H]1CCCN1C(=O)[C@@H](NC(=O)[C@@H](N)CO)C(C)C)[C@@H](C)O)C(=O)N[C@@H](C)C(=O)N[C@@H](CC(C)C)C(=O)N1CCC[C@H]1C(=O)N[C@@H](C)C(=O)N1CCC[C@H]1C(=O)O | nt | nt | -2% | nt | nt | nt
Cc1ccc(CSc2nc3ccccc3c(=O)n2C)cc1 | 88% | 144% | -7% | 144% | -17% | 87%
CCn1c(CCc2ccccc2)n[nH]c1=S | -11% | 19% | -10% | 27%[0.501 µM] | -4% | 3.5µM*
CCOc1ccccc1NC(=O)c1cnc2n(c1=O)CCS2 | -2% | 29% | 12% | 79µM* | -10% | 1%
Cc1cc(=O)oc2c(O)c(O)ccc12 | nt | 18% | 71µM*! | nt | ? | 10µM*
Cc1ccc(/C(O)=C2\C(=O)C(=O)N(C)C2c2cccc([N+](=O)[O-])c2)cc1 (stereo not drawn) | -21% | 26% | 2% | 79µM* | -15% | -8%
